Rows were chosen to be rich in hits. Some 15% of all compounds tested hit in one or more screens of this group.
DT40 TDP1 CPT = growth inhibition of DT40 Tdp1-/-;hTDP1 cells with camptothecin (screen for TDP1 inhibitors). chicken DT40 Tdp1-/-;hTDP1 cells + 20 nM CPT, ATP luminescence, 48 h. Potency, µM (titrated, usually from 46.2 µM), for the others: at the highest dose activity change, negative = growth inhibition, most hits filed as inhibitors. hit rate 12% among 420,000. AID 686979; also: nearly all actives have a fitted effect of over 55% in size
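Chicken DT40 Tdp1-/- cells complemented with human TDP1, 400 cells/well, exposed to compounds plus 20 nM camptothecin for at least 48 h at 37 C; viability read as ATP content by CellTiter-Glo luminescence.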
ELG1 repair inh = inhibitors of ELG1-dependent DNA repair in HEK293T cells; HEK293T ELG1-luciferase reporter, luminescence, 16 h; DNA damage induced by 5-fluorouridine; Potency, µM (top dose mostly 46.1 µM), for the others: at the highest dose activity change, negative = inhibition, usual class: inhibitors; hit rate 2.3% among 330,000; also: nearly all actives have a fitted effect of over 55% in size
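Cells (2,000 per well) received 5-fluorouridine plus test compound or DMSO and were incubated 16 hr at 37 °C, 5% CO2. Luciferase activity was read by luminescence 30 min after ONE-Glo addition; signal suppression marked inhibition of damage-induced ELG1 function.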
Gal4-VP16 FLuc = inhibits Gal4-VP16 luciferase reporter, ROR gamma counter-screen; Drosophila S2 Gal4-VP16 UAS-luciferase, luminescence, 20 h; Potency, µM (doses to about 53.6 µM), inactives show at the top dose activity, negative = inhibition, actives largely listed as inhibitors; hit rate 3.5% among 310,000;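 also: Gal4-VP16 expression switched on by copper sulfate through the metallothionein promoter; nearly all actives have a fitted effect of over 50% in size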
ALOX12 inh = inhibitors of human 12S-lipoxygenase ALOX12. P18054. AID 1671190. Potency, µM (titrated, usually from 108 µM), for the others: at the top dose activity change, negative = inhibition, actives largely listed as inhibitors. purified 12hLO, xylenol orange hydroperoxide absorbance. hit rate 1.1% among 580,000
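Purified human 12hLO at 150 nM in 25 mM Hepes, 0.01% Triton X-100, pH 7.0, preincubated 15 min at room temperature with compound. Reaction started with 40 uM arachidonic acid, 30 min at room temperature. Hydroperoxide measured by Fe-xylenol orange, 573/405 nm absorbance ratio.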
TDP1 cell noCPT = qHTS for Inhibitors of human tyrosyl-DNA phosphodiesterase 1 (TDP1): qHTS in cells in absence of CPT; Potency, µM (series often up to 46.2 µM), without a hit: at the highest dose activity change, negative = growth inhibition, most hits filed as inhibitors; hit rate 15% among 420,000; DT40 Tdp1-/- hTDP1 cells, no CPT, ATP luminescence, 48 h; AID 686978, 2013; also: nearly all actives have a fitted effect of over 55% in size
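Chicken DT40 Tdp1-/- cells stably complemented with human TDP1 were seeded at 400 cells/well with DMSO in place of 20 nM camptothecin. After compound pinning, cells grew at least 48 hr at 37 °C; viability read by CellTiter-Glo luminescence.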
RORgamma inh = blocks mouse ROR gamma transcriptional activity. AID 2551. Drosophila S2 Gal4-RORgamma UAS-luciferase reporter, 20 h. P51450. hit rate 5.4% among 310,000. Potency, µM (highest dose often 53.6 µM), for the others: top-dose activity change, negative = inhibition, hits mostly inhibitors; also: nearly all actives have a fitted effect of over 60% in size
Target sequence (P51450 whole entry, looked up, the tested form may be a part): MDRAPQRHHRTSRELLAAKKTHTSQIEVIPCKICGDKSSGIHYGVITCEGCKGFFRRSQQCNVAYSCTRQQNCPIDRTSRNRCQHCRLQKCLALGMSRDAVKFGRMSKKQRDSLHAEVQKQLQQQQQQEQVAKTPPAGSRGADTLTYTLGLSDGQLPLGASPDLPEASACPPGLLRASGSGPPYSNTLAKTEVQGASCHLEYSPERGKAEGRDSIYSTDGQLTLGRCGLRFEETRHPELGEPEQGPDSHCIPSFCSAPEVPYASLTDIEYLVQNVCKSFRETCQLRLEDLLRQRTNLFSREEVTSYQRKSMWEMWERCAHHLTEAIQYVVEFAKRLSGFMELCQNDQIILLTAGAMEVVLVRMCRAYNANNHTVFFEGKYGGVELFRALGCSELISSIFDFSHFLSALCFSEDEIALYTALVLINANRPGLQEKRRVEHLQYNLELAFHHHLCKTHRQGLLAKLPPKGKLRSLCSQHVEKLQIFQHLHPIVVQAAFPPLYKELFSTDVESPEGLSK
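ROR gamma transcriptional activity was tracked as Gal4-UAS luciferase output in stably transfected Drosophila Schneider cells, with compound added 1 hr before 700 uM copper sulfate induction and a 20 hr ambient-temperature incubation.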
* marks the source's active call; other numbers are inactive results; ? = inconclusive; . = no result given; [ ] = dose if it differs, or a comment. Calls follow the shape of the dose curve; as a rule, active = well fitted curve in the direction sought with a large enough effect; inconclusive = small, poorly fitted or top-dose-only effect, or another doubt; inactive = no such curve, though single readings can be large; an effect the other way counts as inactive or inconclusive. % is scaled to controls: 0 for no effect and ±100 for the full control effect; potency is read from the fitted curve at half-maximal effect.

SMILES	DT40 TDP1 CPT	ELG1 repair inh	Gal4-VP16 FLuc	ALOX12 inh	TDP1 cell noCPT	RORgamma inh
Cc1cccc2sc(N(Cc3cccnc3)C(=O)CCS(=O)(=O)c3ccccc3)nc12	2.91µM*	.	.	?	3.26µM*	.
COc1cc(CNn2c(C)n[nH]c2=S)cc(Cl)c1OCc1ccccc1	-22.8%	-8.9%	-14.6%	20µM*	-12.2%	7.94µM*
NCCCn1c(C(=O)c2cc(Cl)c(N)c(Cl)c2)c2ccc([N+](=O)[O-])cc2[n+]1[O-]	0.651µM*	?	.	-26.6%	0.517µM*	.
CN1CCc2c(sc3nc(SCC(N)=O)n(-c4ccc(Cl)cc4)c(=O)c23)C1	?	?	0.1%	?	23.1µM*	9.5%
Cc1cccc(NC(=O)CSc2cn(CC(=O)N3CCC(C)CC3)c3ccccc23)c1C	23.1µM*	.	.	-22.3%	9.2µM*	.
Cc1ccc(C(=O)NCCc2c[nH]c3ccccc23)cc1C	.	.	.	9.2%	.	.
CNCc1nc(-c2ccc[nH]2)c2cc(Cl)ccc2n1	11.2µM*	.	.	.	14.1µM*	.
C(/CCc1ccccc1)=N\Nc1nc2ccccc2[nH]1	?	0.5%	-25.5%	?	18.4µM*	11.2µM*
Cc1cccc(OCCCC(=O)NNC(=O)c2ccccn2)c1	6.51µM*	?	.	7.2%	7.31µM*	.
CCOC(=O)c1sc(NC(=O)c2ccc3nc[nH]c3c2)nc1C	?	?	-19.3%	9.5%	8.2µM*	?
COc1cccc(-c2c(-c3cc(OC)cc(OC)c3)n(C)c3ccc(-c4cnc(N5CCOCC5)nc4)cc23)c1	13µM*	6.2%	.	12.8%	23.1µM*	.
Cc1ccc(CCc2nnc(SCC(=O)Nc3cccc(Cl)c3)n2-c2ccccc2)o1	?	6.2%	?	-24.0%	13µM*	?
CCC(C)Nc1c2c(nc3c(-c4ccccc4)c(C)nn13)CCC2 (stereo not drawn)	?	-29.7%	-12.1%	-28.6%	?	10µM*
CC1CCC(C(=O)Nc2c(NC3CCCCC3)c3ccccc3oc2=O)CC1 (stereo not drawn)	.	.	.	-31.0%	.	.
COC(=O)c1c(-c2ccc(C)cc2)csc1NC(=S)NC(=O)c1ccc(F)cc1	?	0.2%	5.01µM*	?	?	2.51µM*
COc1ccc(N=C2SC(CC(=O)Nc3ccccc3)C(=O)N2CCc2ccccn2)cc1 (stereo not drawn)	?	?	1.8%	-23.4%	?	?
O=C(NC1CCN(C(=O)N2CC3CC(C2)[C@H]2CCCC(=O)N2C3)CC1)C1CCCC1 (stereo partly drawn)	.	.	.	47.7%	.	.
CC(C)c1ccc(CC(=O)N2CCC2(C)C(=O)Nc2ccccc2)cc1 (stereo not drawn)	?	.	.	6.2%	?	.
Cc1sc(NC(=S)NC(=O)c2ccco2)c(C#N)c1C	-2.3%	?	15.8%	?	-21.8%	?
Clc1ccc(-c2nc3cnccn3c2Nc2ccc3c(c2)OCO3)cc1	?	-16.7%	-1.6%	?	20.6µM*	?
Cn1c(NCCc2ccncc2)nc2cc(-c3ccccc3)sc2c1=O	25.9µM*	.	.	-4.5%	?	.

Assay outcomes (PubChem)
